Data as given in PubChem BioAssay AID686915 (National Center for Advancing Translational Sciences (NCATS), 2013).
Values joined by “and” are separate entries in the source; they are usually repeats but may differ in a detail not shown here. Identical values can stand only once. Records with an inconclusive call do not appear. Active and inactive are the calls of the source. Calls follow the shape of the dose curve; as a rule, active = well fitted inhibition curve with a large enough effect; inconclusive = small, poorly fitted or top-dose-only effect; inactive = no such curve, though single readings can be large or run the other way.

experiment: qHTS screen for inhibitors of ELG1-dependent DNA repair in human embryonic kidney (HEK293T) cells expressing luciferase-tagged ELG1: MMS Stimulated Assay for probe SAR; conditions: HEK293T ELG1-luciferase reporter, 16 h; series mostly up to 46.1 µM; activity change, negative = inhibition: at the top concentration
Source text: Cancer cells divide rapidly compared to normal cells in the body. During cell division, cancer cells need to duplicate their genome by DNA replication. The failure of genome duplication leads to cancer cells' death. Therefore, inhibitors of DNA replication could specifically kill cancer cells. Based on this concept, many chemotherapeutic agents were developed and have been used to treat cancer patients. However, there are a limited number of agents available in the clinical setting, and some of those that do exist have low efficacy and severe side effects. Therefore, if we can find the compounds that effectively block DNA replication either by directly damaging DNA or by inhibiting other cellular mechanisms, the options for cancer treatment will be broadened. With this in mind, we developed a quantitative high-throughput ELG1-luciferase reporter gene assay. Small molecules that specifically block ELG1 function in response to DNA damage can be identified by monitoring the suppression of luciferase activity. Since ELG1 defines a pathway for repairing DNA damage, agents blocking ELG1 function can be used to sensitize cancer cells to chemotherapeutic agents whose mechanism of action involves the induction of DNA damage. NIH Molecular Libraries Probe Production Network [MLPCN] NIH Chemical Genomics Center [NCGC] MLPCN Grant: R03 MH092164 Assay Provider: Kyungjae Myung, NHGRI, NIH
ELG1-luc HEK293T cells will be seeded in 1536-well plates at a density of 2,000 cells / well. Approximately 5 hours after plating, compounds will be added to the plate by pin tool transfer and MMS will be added by FRD dispenser (final concentration of MMS = 10 µM). 16 hours following the addition of the compounds, luciferase activity will be measured using Amplight reagent.

| Compound | activity change, negative = inhibition | Potency |
| --- | --- | --- |
| COc1cc(Nc2nc(-c3ccncc3)nc3ccccc23)ccc1N1CCN(C)CC1 | 7.99% (inactive) | – |
| COc1ccc(-c2ccc(Nc3nc(-c4ccncc4)nc4ccccc34)cc2F)cc1F | 3.92% (inactive) | – |
| Cc1cnccc1-c1nc(Nc2ccc(F)c(F)c2)c2ccccc2n1 | 23.2% (inactive) | – |
| CN1CCN(c2ccc(Nc3nc(-c4ccncc4)nc4ccccc34)cc2F)CC1 | -13.1% (inactive) | – |
| Fc1cc(Nc2nc(-c3ccncc3)nc3ccccc23)ccc1-c1cccc(C(F)(F)F)c1 | – | 18.7 µM (active) |
| Fc1ccc(-c2nc(-c3ccncc3)nc3ccccc23)cc1F | 5.29% (inactive) | – |
| Fc1cc(Nc2nc(-c3ccncc3)nc3ccccc23)ccc1N1CCNCC1 | -12% (inactive) | – |
| Fc1cc(Nc2nc(-c3ccncc3)nc3ccccc23)ccc1-c1cncnc1 | 6.48% (inactive) | – |
| Fc1cc(Nc2nc(-c3ccncc3)nc3ccccc23)ccc1-c1ccnc(C(F)(F)F)c1 | -2.36% (inactive) | – |
| c1ccc2c(Nc3ccn[nH]3)nc(-c3ccncc3)nc2c1 | – | 4.69 µM (active) |
| COc1cc(-c2nc(Nc3ccc(F)c(F)c3)c3ccccc3n2)c(F)cn1 | – | 8.33 µM (active) |
| CSc1ccccc1-c1ccc(Nc2nc(-c3ccncc3)nc3ccccc23)cc1F | – | 18.7 µM (active) |
| Fc1ccc(Nc2nc(-c3ccncc3)nc3ccccc23)cc1F | -12.5% (inactive) | – |
| Fc1ccc(-c2ccc(Nc3nc(-c4ccncc4)nc4ccccc34)cc2F)c(Cl)c1 | – | 11.8 µM (active) |
| COc1ccc(Nc2nc(-c3ccncc3)nc3ccccc23)cc1F | -8.77% (inactive) | – |
| O=c1cc(-c2nc(Nc3ccc(F)c(F)c3)c3ccccc3n2)cc[nH]1 | -7.61% (inactive) | – |
| N#Cc1cnccc1-c1nc(Nc2ccc(F)c(F)c2)c2ccccc2n1 | – | 5.26 µM (active) |
| Fc1cc(Nc2nc(-c3ccncc3)nc3ccccc23)ccc1-c1ccc2[nH]ncc2c1 | -10.2% (inactive) | – |
| COc1cc(Nc2nc(-c3ccncc3)nc3ccccc23)ccc1F | – | 23.5 µM (active) and 20.9 µM (active) |
| Fc1cc(Nc2nc(-c3ccncc3)nc3ccccc23)ccc1-c1cccc(OC(F)F)c1 | 7.46% (inactive) | – |

| Compound | activity change, negative = inhibition | Potency |
| --- | --- | --- |
| Fc1cc(Nc2nc(-c3ccncc3)nc3ccccc23)ccc1OCC(F)(F)F | -19.7% (inactive) | – |
| Fc1cc(Nc2nc(-c3ccncc3)nc3ccccc23)ccc1-n1cncn1 | – | inactive |
| O=[N+]([O-])c1ccc(-c2nc(Nc3ccc(F)c(F)c3)c3ccccc3n2)cc1 | -7.96% (inactive) | – |
| Fc1cc(Nc2nc(-c3ccncc3)nc3ccccc23)ccc1-c1cn[nH]c1 | -11.2% (inactive) | – |
| Fc1cccc(-c2ccc(Nc3nc(-c4ccncc4)nc4ccccc34)cc2F)c1 | 8.75% (inactive) | – |
| COc1cc(-c2nc(Nc3ccc(F)c(F)c3)c3ccccc3n2)ccn1 | 17.9% (inactive) | – |
| Fc1cc(Nc2nc(-c3ccncc3)nc3ccccc23)ccc1-c1cccnc1 | 8.42% (inactive) | – |
| COc1ccc(-c2nc(Nc3ccc(F)c(F)c3)c3ccccc3n2)cc1 | 10.2% (inactive) | – |
| Cc1noc(C)c1-c1ccc(Nc2nc(-c3ccncc3)nc3ccccc23)cc1F | – | 18.7 µM (active) |
| COc1ccc(-n2c(C)c(C(C)=O)c3ccccc32)cc1 | – | 7.43 µM (active) and 6.62 µM (active) |
| Fc1ccc(Nc2nc(-c3ccnc(N4CCCCC4)c3)nc3ccccc23)cc1F | -17% (inactive) | – |
| N#Cc1cc(-c2nc(Nc3ccc(F)c(F)c3)c3ccccc3n2)ccn1 | -37% (inactive) | – |
| Fc1ccc(Nc2nc(-c3ccncc3Cl)nc3ccccc23)cc1F | -16.3% (inactive) | – |
| Fc1cc(Nc2nc(-c3ccncc3)nc3ccccc23)ccc1-c1cccc(OC(F)(F)F)c1 | – | 23.5 µM (active) |
| CCOC(=O)c1ccc2c(c1)c(C(C)=O)c(C)n2-c1ccc(OC)cc1 | 10.6% (inactive) | – |
| Cc1ccc(Nc2nc(-c3ccncc3)nc3ccccc23)cc1F | -27.9% (inactive) | – |
| Fc1cc(-c2nc(Nc3ccc(F)c(F)c3)c3ccccc3n2)ccn1 | -19.4% (inactive) | – |
| Fc1cc(Nc2nc(-c3ccncc3)nc3ccccc23)ccc1-c1ccncc1 | 16.6% (inactive) | – |
| COc1nccc(-c2nc(Nc3ccc(F)c(F)c3)c3ccccc3n2)c1Cl | 17.5% (inactive) | – |
| Cc1nc2ccc(Nc3nc(-c4ccncc4)nc4ccccc34)cc2s1 | 10.6% (inactive) | – |
